Bioassay records as filed in PubChem BioAssay.
Rows were chosen to be rich in hits. Some 0.89% of all compounds tested hit in one or more screens of this group.
AGP1 TOR yeast: yeast TOR pathway AGP1-GFP modulation; S. cerevisiae AGP1-GFP multiplex flow cytometry, 3 h; GFP as percent of DMSO wells; 320,000 compounds, 0.02% hits; GFP response vs DMSO, % at 10 µM;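 active = GFP response relative to DMSO above a set limit, near screen average plus 3 SD, cut at about 150% in these data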;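 note: median GFP channel fluorescence of the gated AGP1 strain per well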
RPL19A TOR yeast: alters RPL19A-GFP fluorescence in TOR pathway yeast screen. S. cerevisiae RPL19A-GFP strain, flow cytometry, 3 h; stronger effect = lower value. percent response vs DMSO, % at 10 µM. 330,000 compounds, 0.3% hits;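 active = percent response vs DMSO below 50%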;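 note: median channel GFP fluorescence of the barcoded RPL19A-GFP strain; ratio of sample median GFP to plate DMSO average so 100% = DMSO; lower means less RPL19A-GFP as with rapamycin TOR inhibition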
CIT2 TOR yeast: yeast TOR pathway CIT2-GFP modulation; GFP response vs DMSO, % at 10 µM; S. cerevisiae CIT2-GFP strain, flow cytometry, 3 h; 100 means same as DMSO wells; AID 2029; 320,000 compounds, 0.065% hits;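 active = GFP response relative to DMSO above a set limit, near the screen mean plus 3 SD, cut at about 150% in these data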;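 note: ratio of well median GFP fluorescence to mean of DMSO wells on the plate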
MEP2-GFP yeast: yeast TOR pathway MEP2-GFP modulation | S. cerevisiae MEP2-GFP strain, flow cytometry GFP, 3 h; 100% = DMSO control level | GFP response vs DMSO, % at 10 µM | 330,000 compounds, 0.51% hits | AID 2016;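 active = GFP response versus DMSO above a set limit, roughly screen mean plus 3 SD, cut at about 180% in these data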;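 note: median GFP fluorescence of the barcode-gated MEP2-GFP cells per well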
LAP4-GFP MLPCN: alters LAP4-GFP fluorescence in TOR pathway yeast screen; 320,000 compounds, 0.34% hits; S. cerevisiae LAP4-GFP multiplex, flow cytometry GFP, 3 h; median GFP as percent of DMSO wells; AID 2023; GFP response vs DMSO, % at 10 µM;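 active = GFP response vs DMSO above a set limit, about the screen mean plus 3 SD, cut at about 150% in these data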
LAP4 cherry2: reconfirmed LAP4-GFP TOR pathway modulator in yeast | GFP response vs DMSO, % at 10 µM | shares compounds with LAP4-GFP MLPCN | 590 compounds, 20% hits | AID 2621 | S. cerevisiae LAP4-GFP strain, flow cytometry GFP, 3 h;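 active = GFP signal as percent of the solvent control above about 150%, meaning raised reporter expression, limit read from the data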;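 note: ratio of well median GFP fluorescence to plate DMSO mean so 100% = DMSO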
MEP2-GFP pick2: yeast MEP2-GFP modulation, second cherry pick; shares compounds with LAP4-GFP MLPCN; S. cerevisiae MEP2-GFP strain, flow cytometry GFP, 3 h; GFP response vs DMSO, % at 10 µM; 590 compounds, 10% hits; AID 2622;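 active = GFP signal above 150% of the solvent control wells, that is a rise of more than half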;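 note: median channel GFP fluorescence of all gated yeast cells per well; ratio of median GFP to plate DMSO average so 100% = DMSO level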
RPL19A GFP CP2: reconfirmed modulator of RPL19A-GFP TOR reporter in yeast | shares compounds with LAP4-GFP MLPCN | S. cerevisiae RPL19A-GFP strain, flow cytometry GFP, 3 h; stronger effect = lower value; 100% means same as DMSO wells | GFP response vs DMSO, % at 10 µM | 590 compounds, 3% hits;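 active = under 65% GFP response relative to DMSO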;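 note: median GFP channel fluorescence per well over the all cells gate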
CIT2-GFP pick2: second confirmation of modulators of TOR reporter CIT2-GFP in yeast; shares compounds with LAP4-GFP MLPCN; S. cerevisiae CIT2-GFP strain, flow cytometry GFP, 3 h; DMSO control wells read 100%; GFP response vs DMSO, % at 10 µM; 590 compounds, 8% hits;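 active = GFP response vs DMSO above about 150%, limit read from the data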;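 note: median green fluorescence per well over all gated yeast cells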
AGP1-GFP pick2: second confirmation of modulators of TOR reporter AGP1-GFP in yeast; AID 2643; S. cerevisiae AGP1-GFP strain, flow cytometry GFP, 3 h; 590 tested, under 10 active; percent response vs DMSO, % at 10 µM; shares compounds with LAP4-GFP MLPCN;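 active = over 150 percent of DMSO response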;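 note: median GFP channel fluorescence over all cells without mother daughter split; sample median GFP divided by mean DMSO control so 100% equals DMSO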
Yeast autofluor: yeast s288c autofluorescence artifact, counter-screen. 610 tested, under 10 active. shares compounds with LAP4-GFP MLPCN. fluorescence change (kMESF span) at 33 µM. S. cerevisiae s288c, 520 nm autofluorescence, flow cytometry, 3 h; stronger effect = higher value; zero means same as solvent-only cells;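 active = fluorescence span over the dose series, or activity score, above about 33, limit read from the data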
s288c autofl DR: counter-screen for autofluorescence of TOR hits in yeast s288c | shares compounds with LAP4-GFP MLPCN | S. cerevisiae s288c parental, compound autofluorescence, flow cytometry, 3 h | fluorescence change (span) at 33 µM | 110 tested, under 10 active | AID 488829;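 active = fluorescence change span, or the activity score built from it, above 25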
TORC1 bypass gr: wildtype yeast growth loss with TORC1 bypass cells unaffected | shares compounds with LAP4-GFP MLPCN | S. cerevisiae BY4741 spot growth rating, 48-72 h; stronger effect = lower value | growth rating (0-3) at 30 µM | 120 tested, under 10 active | AID 504456;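 active = growth rating at most 1 for wild type yeast while the TORC1 bypass strain still grows fully, rated 3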
Numbers without * were called inactive; · = not tested or not shown; [ ] = dose if it differs, or a comment.

SMILES | AGP1 TOR yeast | RPL19A TOR yeast | CIT2 TOR yeast | MEP2-GFP yeast | LAP4-GFP MLPCN | LAP4 cherry2 | MEP2-GFP pick2 | RPL19A GFP CP2 | CIT2-GFP pick2 | AGP1-GFP pick2 | Yeast autofluor | others
Cc1cc(O)c(C(=O)/C=C/c2cccc([N+](=O)[O-])c2)c(=O)o1 | 111.0 | 92.3 | 103.1 | 89.0 | 128.3 | · | · | · | · | · | ·
O=C(O)c1cccc(-n2cccc2/C=C/[N+](=O)[O-])c1 | 102.8 | 93.5 | 91.6 | 93.8 | 162.7* | 110.2 | 99.6 | 104.2 | 116.8 | 102.9 | ·
Cc1nn2c(-c3ccncc3)nnc2c2ccccc12 | 57.9 | 59.7 | 65.1 | 105.6 | 101.3 | 90.4 | 94.8 | 64.5* | 97.2 | 67.8 | 0.3 | s288c autofl DR=0.36;TORC1 bypass gr=3
COc1ccccc1-c1cc(Nc2cc(C)[nH]n2)nc(NCc2ccccc2)n1 | · | · | · | · | · | · | · | · | · | · | · | TORC1 bypass gr=3
C/C(=N\NC(=O)c1cc2ccccc2cc1O)c1ccccn1 | 100.7 | 96.8 | 96.8 | 119.5 | 216.3* | · | · | · | · | · | 1.63
Cc1ccc(S(=O)(=O)NC(CC(C)C)C(=O)NCC(C)(C)N2CCOCC2)cc1 (configuration not stated) | 96.5 | 92.9 | 95.5 | 110.2 | 96.9 | · | · | · | · | · | ·
CNc1nc(N)c([N+](=O)[O-])c(Nc2cccc(Cl)c2)n1 | 96.1 | 93.4 | 121.3 | 109.0 | 114.4 | · | · | · | · | · | · | s288c autofl DR=0.36;TORC1 bypass gr=3
Nc1nc(NCCc2ccccc2)nc(Nc2cccc(F)c2)c1[N+](=O)[O-] | · | · | · | · | · | · | · | · | · | · | · | s288c autofl DR=0.1;TORC1 bypass gr=3
CCS(=O)(=O)N1CCC(C(=O)Nc2ccc3c(c2)CCC3)CC1 | 115.9 | 95.0 | 154.1* | 101.0 | 91.3 | 98.1 | 101.5 | 99.6 | 97.2 | 99.8 | ·
COc1cccc(NC(=O)CN2C(=O)COc3ccc(S(=O)(=O)N4CCC(C)CC4)cc32)c1 | 100.0 | 103.2 | 97.4 | 107.9 | 96.8 | · | · | · | · | · | ·
CC(C)c1cc(-c2cc(C(=O)Nc3ccccc3)on2)nc(NC2CCCC2)n1 | 87.9 | 97.2 | 87.8 | 90.0 | 110.3 | 101.0 | 104.8 | 98.8 | 89.3 | 99.1 | ·
Cc1csc(C(C)NC(=O)c2ccc(OC3CCN(CCc4ccccc4)CC3)cc2)n1 (configuration not stated) | 107.7 | 94.6 | 96.7 | 90.9 | 97.9 | · | · | · | · | · | ·
COc1cccc(C(=O)Nc2nnc(-c3ccc(Cl)cc3)o2)c1 | 95.6 | 92.4 | 93.3 | 105.4 | 155.1* | 208.7* | 134.8 | 108.6 | 119.9 | 106.9 | 0.8
Nc1nc(NC2CCCCC2)nc(Nc2cccc(F)c2)c1[N+](=O)[O-] | · | · | · | · | · | · | · | · | · | · | · | s288c autofl DR=0.11;TORC1 bypass gr=3
CC1CCCCC1NC(=O)CCS(=O)(=O)c1ccc(Cl)cc1 (configuration not stated) | 76.8 | 101.9 | 75.8 | 105.7 | 100.0 | · | · | · | · | · | ·
Cc1ccc(/C=C2\SC(=S)N(Cc3ccccc3)C2=O)o1 | 86.3 | 97.4 | 95.2 | 106.7 | 156.0* | 151.9* | 123.1 | 106.1 | 119.9 | 99.4 | 1.31
COc1cc(OC)cc(C(=O)NC(=S)NNC(=O)c2cnccn2)c1 | 101.0 | 106.2 | 100.9 | 100.9 | 94.0 | · | · | · | · | · | ·
Cc1c(N2C(=O)/C(=C\c3ccccc3O)SC2=S)c(=O)n(-c2ccccc2)n1C | 93.2 | 95.3 | 107.9 | 96.2 | 169.8* | · | · | · | · | · | 0.6
O=C(Nc1ccc2c(c1)OCCO2)c1ccc(Cl)c([N+](=O)[O-])c1 | 91.5 | 90.9 | 76.4 | 86.2 | 157.7* | 105.2 | 103.1 | 96.8 | 93.2 | 96.7 | ·
COc1cc(/C=C2\C(=O)ON=C2c2ccccc2)cc(Br)c1O | 89.2 | 91.8 | 119.1 | 96.4 | 157.3* | · | · | · | · | · | 1.3
CC(C)(C)n1nnnc1C(c1cccnc1)N1CCN(c2cccc(C(F)(F)F)c2)CC1 (configuration not stated) | · | 90.2 | 112.5 | 125.9 | 107.0 | · | · | · | · | · | ·
Cc1oc2c(c(=O)c1C)C(=O)CC(c1ccccc1)C2 (configuration not stated) | 102.9 | 95.9 | 101.0 | 93.5 | 90.2 | · | · | · | · | · | ·
CCCc1cc(NCc2ccccn2)n2nc(C)c(-c3ccccc3)c2n1 | 70.4 | 90.3 | 66.9 | 98.7 | 157.6* | · | · | · | · | · | 2.02
C#CCOCCOCCOCCNc1nc(N2CCN(C(=O)CCCCCCCCCCNC(=O)[C@H](CCCCN)n3cc(C)nn3)CC2)nc(N2CCN(C(=O)CCCCCCCCCCNC(=O)[C@@H]([C@H](C)O)n3cc(C)nn3)CC2)n1 | 82.3 | 90.1 | 84.8 | 84.3 | 134.9 | · | · | · | · | · | ·
CCOC(=O)c1cc(-c2ccc(/C=C3/C(=O)NC(=O)C(C#N)=C3C)o2)ccc1Cl | 64.3 | 67.3 | 86.6 | 108.4 | 151.1* | · | · | · | · | · | 1.21
O=c1c2c([N+](=O)[O-])cc([N+](=O)[O-])cc2sn1-c1ccc(Br)cc1 | 11.6 | 32.0* | 37.5 | 78.1 | 62.3 | 107.2 | 96.1 | 94.4 | 102.9 | 99.5 | ·
N#Cc1nccnc1S(=O)(=O)c1cccs1 | 85.9 | 66.8 | 66.7 | 76.8 | 250.5* | · | · | · | · | · | 0.61
Brc1cc2c(cc1Br)OCCOCCOCCOCCO2 | 96.9 | 92.9 | · | 100.2 | 96.8 | · | · | · | · | · | ·
CCN(CC)c1ccc(C(=O)O)cc1 | 93.2 | 98.1 | 96.7 | 96.1 | 99.0 | · | · | · | · | · | ·
